Assay results taken from PubChem BioAssay AID1745849 (National Center for Advancing Translational Sciences (NCATS), 2022).
The campaign covered roughly 2,100 compounds. About 320 (15%) were called active. Not shown: some 52% with an inconclusive outcome. Calls come from the whole dose curve; as a rule, active = well fitted cell-killing curve with a large enough effect; inconclusive = small, poorly fitted or top-dose-only effect, or effect the other way; inactive = flat fitted curve, though single readings scatter. This is one part of the list. Entries that show only a call come without a potency.

test: Viability Counterscreen for CMV-Luciferase Assay of Inhibitors of ATXN expression; conditions: HEK-293 CMV-luciferase cells viability, protease fluorescence, 24 h; note: nearly all actives have a fitted effect of over 55% in size
Outline: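 HEK-293 cells stably expressing a CMV-luciferase reporter were exposed to compounds at several concentrations for 24 hr at 37 degree C. Viability was read as Gly-Phe-AFC fluorescence (25 uM final, 30 min). SteadyGlo luminescence was then measured after 5 min.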
Potency is the fitted concentration of half-maximal effect.

| Structure (SMILES) | Potency |
| --- | --- |
| CN1CCN(c2nc(Nc3ccc(F)cc3)nc(Nc3ccc(F)cc3)n2)CC1 | inactive |
| Cc1occc1C(=O)N/N=C/c1c(O)ccc2ccccc12 | inactive |
| Cc1cc(C)nc(/N=C(\N)Nc2ccc(OCc3ccccc3)cc2)n1 | inactive |
| CCOc1ccccc1NC(=O)CCCc1nc2ccccc2c(=O)[nH]1 | inactive |
| C(=N\NC(=Nc1ccccc1)c1ccccn1)/c1ccccn1 | inactive |
| NS(=O)(=O)c1ccc(CCNc2nn3c(-c4cccc(OC(F)(F)F)c4)cnc3s2)cc1 | inactive |
| Cc1ccnc(NC(=O)C2CCN(S(=O)(=O)c3c(C)c(C)cc(C)c3C)CC2)c1 | 15.8 µM (active) |
| O=C(c1cc(COc2cccc(C(F)(F)F)c2)on1)N1CCC(c2ccncc2)CC1 | inactive |
| O=C(C1CCC(CNS(=O)(=O)c2cccs2)CC1)N1CCN(c2ccc(F)cc2)CC1 (centres undefined) | inactive |
| O=C(CN1C(=O)c2ccccc2S1(=O)=O)c1ccc(Cl)cc1Cl | inactive |
| COc1ccc(NC(=O)c2cc(-c3cc(Cl)ccc3OC)n[nH]2)cc1OC | 0.398 µM (active) |
| CC(C)=CCc1ccc(O)c(=O)cc1C(C)C | inactive |
| COc1ccc(-c2csc(NC(=O)C3CCN(c4ncnc5sc(C)c(C)c45)CC3)n2)cc1OC | 8.91 µM (active) |
| O=C1CN(C(=O)c2c(F)cccc2F)C(c2ccc(F)cc2)c2cc(Br)ccc2N1 (centres undefined) | inactive |
| CC(=O)N1c2ccc(S(=O)(=O)N3CCC(C(=O)Nc4cccc(C(F)(F)F)c4)CC3)cc2CC1C (centres undefined) | inactive |
| COc1ccc(CC(N)c2csc(Nc3ccc(C(=O)c4ccccc4)cc3)n2)cc1 (centres undefined) | inactive |
| Cc1cccn2c(Nc3ccccc3)c(-c3ccccn3)nc12 | inactive |
| CCN(CC(=O)Nc1cccc(OC)c1)CC(=O)Nc1ccc(Br)c(C)c1 | 17.8 µM (active) |
| O=C(N/N=C/c1cc(Cl)ccc1O)c1cccnc1 | inactive |
| CCc1cc2c(N3CCN(c4nnc(CC)s4)CC3)ncnc2s1 | inactive |
| CCOC(=O)c1c(NC(=O)COC(=O)Cn2cnc3ccccc32)sc(C)c1C | inactive |
| Cc1ccc2[nH]c(O)c(N=NC(=O)C3CC3c3ccccc3)c2c1Br (centres undefined) | inactive |

| Structure (SMILES) | Potency |
| --- | --- |
| COc1cccc(-c2sc3ccccc3c2-c2ccc(OCCN3CCCC3)cc2)c1 | inactive |
| CCN(CC)c1ccc(/C=C/c2cccc[n+]2C)c(OC)c1 | 14.1 µM (active) |
| CC(=O)NC(c1cccc([N+](=O)[O-])c1)c1ccc2cccnc2c1O (centres undefined) | 1.58 µM (active) |
| CCCOc1ccccc1C1NC(=O)NC(C)=C1C(=O)OCc1ccccc1 (centres undefined) | inactive |
| Cc1cc(C)c2nc(NNC(=O)c3cc(-c4cccs4)nc4ccccc34)sc2c1 | inactive |
| COc1cccc(S(=O)(=O)NCc2ccc(C(=O)Nc3cccc(Cl)c3)cc2)c1 | 15.8 µM (active) |
| NC(=O)c1cccc(Nc2nc(C(N)Cc3ccc(C(F)(F)F)cc3)cs2)n1 (centres undefined) | inactive |
| Cc1ccc(C)c(N2CCN(C(=O)CCCCCn3c(=S)[nH]c4ccc(N5CCOCC5)cc4c3=O)CC2)c1 | inactive |
| O=C1/C(=C/c2ccncc2)CCC/C1=C\c1ccncc1 | 5.62 µM (active) |
| CC(C)(C)c1ccc(OCCCC(=O)NNC(=O)c2ccccc2O)cc1 | 25.1 µM (active) |
| NS(=O)(=O)c1ccc(CCNC(=O)COC(=O)/C=C/c2cc(Br)ccc2F)cc1 | inactive |
| NS(=O)(=O)c1ccc(Sc2nc3ccccc3s2)c([N+](=O)[O-])c1 | inactive |
| CCCCn1c(N)c(S(=O)(=O)c2ccc(C)cc2)c2nc3ccccc3nc21 | inactive |
| O=C(N/N=C/c1ccccc1O)C1CCCC1 | inactive |
| O=C(CSc1n[nH]c(-c2ccccn2)n1)Nc1ccc(F)cc1 | 17.8 µM (active) |
| COC(=O)[C@H]1C[C@H](OC(=O)NC2CC2)[C@@]2(O)CN(S(=O)(=O)c3ccc(C)cc3)CC2[C@H]1C(=O)OC (some centres undefined) | inactive |
| COc1ccc(CNC(=O)CSc2nc(-c3ccccc3)cc(-c3cccs3)c2C#N)cc1 | inactive |
| O=C(Nc1cccc(Cl)c1)c1ccc2c(c1)SC1=NS(=O)(=O)CCN12 | inactive |
| CCN1CCN(c2cc(C(C)C)nc3c(-c4ccccc4)c(C)nn23)CC1 | inactive |
| NC(N)=N/N=C/c1ccc2cccc(OCc3ccccc3)c2n1 | 14.1 µM (active) |
| COc1ccc(/C=C2\CN(Cc3ccccc3)C/C(=C\c3ccc(OC)c(O)c3)C2=O)cc1O | 10 µM (active) |
| Cc1cc(Nc2cccc([N+](=O)[O-])c2)n2c(nc3ccccc32)c1C#N | 3.55 µM (active) |

| Structure (SMILES) | Potency |
| --- | --- |
| Cc1ccc(/C=C2\SC(=S)N(CCCC(=O)NC3CCCC3)C2=O)cc1 | inactive |
| O=c1cnnc(N/N=C/c2ccccn2)[nH]1 | 1.58 µM (active) |
| Cc1n(Cc2ccccc2)c2ccccc2[n+]1Cc1ccccc1 | inactive |
| O=C(CCc1ccccc1)NNC(=O)c1cc(Cl)ccc1O | inactive |
| CC(C)=CCc1c(O)cc2oc3c(CC=C(C)C)c(O)c(O)c(CC=C(C)C)c3c(=O)c2c1O | inactive |
| CCOC(=O)c1c(-n2cccc2)sc2c1CCCC2=O | inactive |
| COc1ccc(/C=C2\SC(=S)N(CCCC(=O)NNC(=O)c3ccccc3O)C2=O)cc1 | 20 µM (active) |
| O=C(NNc1nc2ccc(Cl)cc2s1)c1cc(-c2cccs2)nc2ccccc12 | inactive |
| Cc1c(OCC(=O)NC2CC(C)(C)NC(C)(C)C2)ccc2c1oc(=O)c1ccccc12 | inactive |
| Cc1cc(C)c2nc(NNC(=O)c3ccc(S(=O)(=O)N4CC(C)CC(C)C4)cc3)sc2c1 (centres undefined) | inactive |
| CSc1cccc(NC(=O)c2ccc(CN3CCc4ccccc4C3)cc2)c1 | inactive |
| COc1ccc(Cc2nnc(N/N=C/c3ccccc3O)[nH]c2=O)cc1OC | 5.62 µM (active) |
| Cc1ccc2nc(-c3ccccc3)nn2c1 | inactive |
| Cc1cc(N/N=C/c2ccc(O)cc2O)nc(-n2nc(C)cc2C)n1 | 10 µM (active) |
| COc1cc(C(=O)OC(C)C(=O)N2CCc3ccccc3C2)ccc1OCC(=O)N1CCOCC1 (centres undefined) | inactive |
| COc1cc(/C=C2\SC(=O)N(CC(=O)Nc3ccccc3F)C2=O)cc(Cl)c1O | inactive |
| CCc1ccc(C(=O)NNC(=O)C2CCN(c3ncnc4sc(C)c(C)c34)CC2)cc1 | inactive |
| O=C(/C=C/NNC(=O)c1ccccc1)c1ccc([N+](=O)[O-])cc1 | 12.6 µM (active) |
| Cc1ccc(/C=C2\SC(=S)N(CCCC(=O)Nc3cc(C)on3)C2=O)cc1 | inactive |
| OC(c1ccc(Cl)cc1)c1ncc(-c2cccc(C(F)(F)F)c2)[nH]1 (centres undefined) | inactive |
| FC(F)(F)c1ccc(N2CCN(c3cc(-c4ccccc4)nc4ncnn34)CC2)nc1 | inactive |
| COc1cc2c(O)c3c(c(-c4ccc5c(c4)OCO5)c2cc1OC)C(=O)OC3 | inactive |

| Structure (SMILES) | Potency |
| --- | --- |
| CC(=O)C(=Cc1cccc(C#N)c1)C(=O)c1ccccc1 | 22.4 µM (active) |
| CCN(CC)c1nc(-c2ccccn2)nc(-c2ccccc2)c1C#N | 5.62 µM (active) |
| COc1ccc(NS(=O)(=O)c2ccc(NC(=O)c3ccc(CN4CCOCC4)cc3)cc2)cc1 | inactive |
| COC(=O)c1ccc(C(=O)Nc2cc(Cl)ccc2Cl)cc1NC(=O)c1ccc(N(C)C)cc1 | inactive |
| O=C(CSc1ccc2ccccc2c1)Nc1nc2ccccc2[nH]1 | inactive |
| Cc1csc2c(N3CCN(C(=O)Nc4ccc(Cl)c(Cl)c4)CC3)ncnc12 | inactive |
| CN(c1ccccc1)S(=O)(=O)c1ccc(C(=O)Nc2nnc(-c3ccc(F)cc3)o2)cc1 | 14.1 µM (active) |
| CC(C)CC(NC(=O)c1ccc(Cl)cc1)C(=O)OCC(=O)c1ccc2c(c1)NC(=O)CO2 (centres undefined) | 14.1 µM (active) |
| Cc1ccc2nc(N(CCCN(C)C)C(=O)c3ccc(S(=O)(=O)N4CCCCCC4)cc3)sc2c1 | inactive |
| O=S(=O)(Cc1cc(NCc2ccccc2)nc(-c2ccccn2)n1)c1ccccc1 | inactive |
| CC(NC1=CC(=O)c2cccnc2C1=O)C(O)c1ccccc1 (centres undefined) | 17.8 µM (active) |
| Cn1nnnc1Sc1ncnc2scc(-c3cccs3)c12 | 8.91 µM (active) |
| O=C(NCc1cc(C(F)(F)F)ccc1Cl)c1cccc2c1C(=O)c1ccc(N3CCOCC3)cc1S2(=O)=O | inactive |
| CC1(C(=O)NCc2ccco2)CCN1C(=O)C1(c2ccccc2)CC1 (centres undefined) | inactive |
| Cc1ccc2nc3cc([N+](=O)[O-])cc([N+](=O)[O-])c3cc2c1 | 11.2 µM (active) |
| OCCN(Cc1ccccc1)CC(O)COc1ccc(-c2ccccc2)cc1 (centres undefined) | inactive |
| CC(Oc1ccc(F)cc1)C(=O)Nc1nc(-c2ccccn2)cs1 (centres undefined) | 7.94 µM (active) |
| CC(O)(c1ccccc1)c1nc(-c2ccncc2)cs1 (centres undefined) | inactive |
| NS(=O)(=O)c1ccc(N2N=C(c3ccccc3)CC2c2ccc(F)cc2)cc1 (centres undefined) | inactive |
| CCCc1cnc(NCCNCC(O)COc2ccc(Cl)c(Cl)c2)nc1 (centres undefined) | 28.2 µM (active) |
| O=C(CC1NCCc2ccccc21)Nc1ccc(Cl)cc1 (centres undefined) | inactive |
| Cc1ccc(C(=O)COC(=O)c2ccc3c(c2)C(=O)N(c2cccc4ncccc24)C3=O)cc1 | 22.4 µM (active) |

| Structure (SMILES) | Potency |
| --- | --- |
| Cc1sc2cc3c(c(C(=O)c4ccccc4)[n+]2c1C)-c1cccc2cccc-3c12 | 10 µM (active) |
| OCC1(CCOc2ccccc2)CCN(CC2=Cc3cc(Cl)ccc3OC2)CC1 | inactive |
| CCOC(=O)c1c(NC(=O)COC(=O)CNC(=O)c2ccco2)sc(C)c1C | inactive |
| Cc1nc2ccccc2n1-c1nc(-c2ccco2)cc(C(F)(F)F)n1 | 10 µM (active) |
| Cc1nn(-c2ccccn2)c2c1C(=O)CC(C)(C)C2N=[N+]=[N-] (centres undefined) | inactive |
| Cc1ccc(NC(=O)COc2ccc(/C=C3/SC(=Nc4ccccc4)N(Cc4cccnc4)C3=O)cc2)cc1 | 17.8 µM (active) |
| Nc1nc(NCCCN2CCOCC2)nc(Nc2cccc(Cl)c2)c1[N+](=O)[O-] | inactive |
| Nc1ccc(Oc2ccccc2-c2ccccc2)cc1 | inactive |
| CCOc1cc(CNCCO)cc(Br)c1OCc1ccccc1 | inactive |
| C=CCc1cccc(/C=N/NC(=O)CNc2ccccc2)c1O | inactive |
| Cc1ccn2c(Nc3ccccc3C)c(-c3ccccn3)nc2c1 | 8.91 µM (active) |
| O=C(CNS(=O)(=O)c1ccc([N+](=O)[O-])cc1)N/N=C/c1ccc(O)cc1O | inactive |
| COc1ccc(/C=C/C(=O)Nc2cccc(F)c2)cc1S(=O)(=O)N1CCOCC1 | inactive |
| CC(C(=O)c1ccc(-c2ccccc2)cc1)[n+]1cccc(NC(=O)c2ccccc2)c1 (centres undefined) | inactive |
| COc1ccc(N2CCN(c3cc(C)nc4ccc(OC)cc34)CC2)cc1 | inactive |
| CCC(C)(C)c1ccc(OCCCC[n+]2ccccc2)c(C(C)(C)CC)c1 | inactive |
| O=C1C=Cc2cccc3ccc(O)c1c23 | inactive |
| O=C(c1ccc(S(=O)(=O)c2cccc(Cl)c2)c([N+](=O)[O-])c1)N1CCN(Cc2ccccc2)CC1 | 15.8 µM (active) |
| CC(C)COCc1ccc(O)c2ncccc12 | inactive |
| Cc1ccc(Sc2nnc(Cc3ccccc3)c3ccccc23)cc1 | inactive |
| O=C(Nc1ccc(N2CCN(C(=O)c3ccccc3)CC2)c(Cl)c1)c1ccc(Br)o1 | inactive |
